Several values for one entry are separate records, joined by “and”; a condition that tells them apart may be missing. Identical values can stand only once. Among all 410,000 compounds or so, about 2,400 (0.59%) were called active. Shown is part of a subset that was picked to be rich in actives. Values without a mark were called inactive. Cut-off read from the data, not from the text of the source: active = max activation above about 30%; inactive = the rest. Where a SMILES comes first, the peptide text is derived from it. Bridges are numbered along the chain shown (N, C = ends). [ ]: non-standard residue; d: D form. The star is where a group is joined. X1 = CC[C@H](C)CCCCC(=O)*; Dab = NCC[C@H](N)C(=O)O
molecular target: D(3) dopamine receptor (Homo sapiens) (UniProt P35462); assay: qHTS of D3 Dopamine Receptor Agonist: qHTS; settings: D3R DiscoveRx beta-arrestin cells, luminescence, 90 min; stronger effect = higher value; note: 0% is about no effect
Sequence (P35462 whole entry, looked up): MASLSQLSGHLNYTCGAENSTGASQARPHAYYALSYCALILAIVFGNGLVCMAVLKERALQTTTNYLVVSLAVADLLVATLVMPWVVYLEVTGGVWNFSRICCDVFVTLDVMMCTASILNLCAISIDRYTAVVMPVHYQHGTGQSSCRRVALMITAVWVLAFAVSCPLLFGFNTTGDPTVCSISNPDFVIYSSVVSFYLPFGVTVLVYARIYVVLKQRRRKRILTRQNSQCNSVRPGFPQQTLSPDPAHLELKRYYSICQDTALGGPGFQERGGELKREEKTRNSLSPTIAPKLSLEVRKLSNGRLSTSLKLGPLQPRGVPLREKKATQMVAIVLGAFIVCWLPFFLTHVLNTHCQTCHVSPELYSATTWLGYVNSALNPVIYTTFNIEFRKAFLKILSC
Summary of the method: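 Cells at 1500/well, incubated overnight, then treated with pinned compounds (dopamine as control) for 90 min at 37 degrees C. DiscoveRx reagent added for 30 - 60 minutes at room temperature; luminescence read.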

SMILES | max activation
COC(=O)c1ccc2nc(-c3ccc(C)cc3)c(Cc3ccc(OC)cc3C)n2c1 | -2.45%
O=C(c1ccco1)n1nc(-c2ccc(Cl)cc2)nc1NCc1ccccc1 | -9.35%
Cc1oc2ccc(O)c(CN3CCCCC3)c2c1C(=O)Nc1cccc(C(F)(F)F)c1 | 0.725%
O=C1CC(c2nnc(Cc3ccc(Cl)cc3)o2)CN1c1ccccc1 (stereo not given) | 10.5%
CC[C@H](C)CCCCC(=O)N[C@@H](CCN)C(=O)N[C@H](C(=O)N[C@@H](CCN)C(=O)N[C@H]1CCNC(=O)[C@H]([C@@H](C)O)NC(=O)[C@H](CCN)NC(=O)[C@H](CCN)NC(=O)[C@H](CC(C)C)NC(=O)[C@@H](CC(C)C)NC(=O)[C@H](CCN)NC1=O)[C@@H](C)O (X1-[Dab]T[Dab][Dab][Dab][dL]L[Dab][Dab]T; lactam 4-C) | 0.26%
O=C(Cn1nnc(-c2ccccc2)n1)NC(=O)NC1CCCC1 | 4.92%
CCc1ccc(NC(=O)CN2CCC(C(=O)c3ccc(OC)cc3)CC2)cc1 | -15.3%
CC(=O)O[C@]1(C(C)=O)CC[C@H]2[C@@H]3CCC4=CC(=O)CC[C@]4(C)[C@@]3(F)[C@@H](O)C[C@@]21C | 9.73%
CCCCC(NS(=O)(=O)c1ccc(C)cc1)C(=O)Oc1ccc2c3c(c(=O)oc2c1)CCC3 (stereo not given) | 51.9% (active)
Cc1ccc(CCNC(=O)C2CCN(c3nnc(-n4cccc4CNc4ccc(C)cc4)s3)CC2)cc1 | 56.2% (active)
COc1ccc(NC(=O)c2sc3nc(-c4cc5cccc(OC)c5oc4=O)[nH]c(=O)c3c2C)cc1 | -8.2%
CC1CCN(C(=O)COC(=O)c2cc(=O)[nH]c3ccccc23)CC1 | -2.85%
COc1ccc(-c2nc3cnccn3c2NC(C)(C)CC(C)(C)C)cc1O | 4.14%
O=C(CSc1ncc(S(=O)(=O)c2ccc(Br)cc2)c(=O)[nH]1)Nc1ccc2c(c1)OCCO2 | 0.197%
NC(=O)c1ncn([C@@H]2O[C@H](CN=C3NS(=O)(=O)c4ccccc43)[C@@H](O)[C@H]2O)n1 | 40.4% (active)
CO/N=C(/C(=O)N[C@@H]1C(=O)N2C(C(=O)O)=C(Cn3nnc(C)n3)CS[C@H]12)c1csc(N)n1 | -4.25%
CN(Cc1ccccc1)C(=O)c1cccc(C(=O)N(C)Cc2ccccc2)c1 | 115% (active)
CCc1nc2ccccc2n(CCOCCOCCn2c(=O)c(CC)nc3ccccc32)c1=O | 1.74%
O=C(CCC1N=C2c3ccccc3N=C(SCc3ccccc3F)N2C1=O)NCCc1ccccc1 (stereo not given) | 5.62%
CCn1c(CNC(=O)c2cc(OC)c(OC)c(OC)c2)cc2cc(C)ccc21 | 30.2% (active)
COc1ccc(C(=O)NC2CCCc3c2cnn3-c2cccc(C)c2C)c(OC)n1 (stereo not given) | 48.2% (active)
Cc1ccc(OCC(=O)Nc2ccc(OCc3cc(=O)n4c(C)csc4n3)cc2)cc1C | 4.15%
CC[C@H](C)CCCCC(=O)N[C@@H](CCN)C(=O)N[C@H](C(=O)N[C@@H](CCN)C(=O)N[C@H]1CCNC(=O)[C@@H]([C@H](C)O)NC(=O)[C@H](CCN)NC(=O)[C@H](CCN)NC(=O)[C@H](CC(C)C)NC(=O)[C@@H](CC(C)C)NC(=O)[C@H](CCN)NC1=O)[C@@H](C)O (X1-[Dab]T[Dab][Dab][Dab][dL]L[Dab][Dab][dT]; lactam 4-C) | -1.99%
Cc1cc(C)cc(NC(=O)CSc2nc(=O)n(CCN3CCOCC3)c3c2CCC3)c1 | 0.821%
Cc1ccccc1OCC(=O)Nc1c(C(=O)Nc2ccccc2F)oc2ccccc12 | -10.6%
COc1ccccc1-n1c(-c2ccc(C)cc2)cn2c3c(=O)n(C)c(=O)n(C)c3nc12 | -0.938%
CS(=O)(=O)N(Cc1ccc(Cl)cc1)c1ccc(C(=O)NCCSCc2ccco2)cc1 | 0.47%

SMILES | max activation
COC(=O)c1ccccc1NC(=O)Cn1c(=O)n(-c2cccc(C(F)(F)F)c2)c(=O)c2c(C)c(C)sc21 | -14.9%
Cc1c(OC(C)C(=O)NCC2CCC(C(=O)O)CC2)ccc2c1oc(=O)c1ccccc12 (stereo not given) | -0.808%
Cc1ccc(N2C(=O)C(NC(=O)c3c(F)cccc3F)(C(F)(F)F)C3=C2CC(C)(C)CC3=O)cc1 (stereo not given) | -17.5%
Cc1c(O)cc2c(c1C)O[C@](C)(CCC[C@H](C)CCC[C@H](C)CCCC(C)C)CC2 | 13.3%
CCOC(=O)CSC1=C(C#N)C(c2sccc2C)CC(=O)N1 (stereo not given) | 31.9% (active)
COC(=O)c1ccc(NC(=O)CCc2c(C)nc3c(c(C)nn3-c3ccc(C)cc3)c2C)cc1 | 4.91%
O=C(O)CCC(=O)O | 17.7%
COc1cc(-c2nnc(NC(=O)CS(=O)(=O)c3ccc(Cl)cc3)o2)cc(OC)c1OC | -1.85%
Cc1ccc(CNC(=O)[C@@H](NC(=O)Cc2ccccc2)C(C)C)cc1 | -1.46%
CCc1ccc(CN(Cc2ccco2)C(=O)c2ccccc2Cl)cc1 | -16.7%
Cc1cc(C)cc(NC(=O)c2cnc3sc(N4CCCC4)nn3c2=O)c1 | 19.3%
C=C1CC[C@H](O)CC1=C/C=C1\CCC[C@]2(C)[C@@H]([C@H](C)/C=C/[C@H](C)C(C)C)CC[C@@H]12 | 14.3%
O=C(c1ccc(Br)o1)N1CCN(CCOc2ccccc2)CC1 | 54.7% (active)
COc1ccccc1N1CCN(c2ncnc3sc(C)c(-c4ccccc4)c23)CC1 | 50.8% (active)
Cc1cc(C)cc(NS(=O)(=O)c2ccc(-c3cc(C)no3)s2)c1 | -10.7%
CC(=O)Nc1ccc(C(=O)CSc2nnc(Cc3ccccc3)o2)cc1 | 46.1% (active)
CCOC(=O)Cn1c(=O)n(-c2ccccc2OC)c2nc(-c3cccc(F)c3)nc(C(N)=O)c21 | 4.17%
CCOCCn1c(-c2ccccc2)nc2ccccc21 | 65.4% (active)
CCCCOc1ccc(-c2ncc(C(=O)OCC)c(N)n2)cc1 | 85% (active)
COc1cc2c(cc1OC)[C@@H](Cc1cc(OC)c(OC)c(OC)c1)[N+](C)(CCCOC(=O)CC/C=C/CCC(=O)OCCC[N+]1(C)CCc3cc(OC)c(OC)cc3[C@H]1Cc1cc(OC)c(OC)c(OC)c1)CC2 (stereo not given in full) | 4.34% and 3.72%
CCN(C(=O)c1sc2cc(OC)ccc2c1Cl)c1ccccc1 | -6.98%
CC1(C)S[C@@H]2[C@H](NC(=O)COc3ccccc3)C(=O)N2C1C(=O)OCc1ccccc1 (stereo not given in full) | -3.7%
Cc1ccc(-c2nnc(CN3CCN(C)CC3)o2)cc1 | -9.28%
CN(C)CCc1c[nH]c2ccc(Cn3cncn3)cc12 | -8.71%
COc1ccc(-c2cn3c(n2)sc2cc(C(=O)Nc4ccccc4F)ccc23)cc1 | 35.4% (active)
Cc1nc(CN(C)C(=O)CC2C(=O)NCCN2Cc2ccc(F)cc2)cs1 (stereo not given) | 0.365%
Cc1ccc(C)c(N2C(=O)N(Cc3c(F)cccc3Cl)c3ccccc3S2(=O)=O)c1 | 64.6% (active)

SMILES | max activation
COc1cc(NS(=O)(=O)c2ccc3c(c2)OCC(C(=O)N2CCCC2)O3)cc(OC)c1 (stereo not given) | 19.5%
NC(=O)C1(N2CCCCC2)CCN(C(=S)Nc2ccc(Cl)cc2)CC1 | 32.5% (active)
CC(O)COc1ccccc1 (stereo not given) | 8.58%
CC(C)(C)OC(=O)CNC(=O)c1[nH]cnc1C(=O)N[C@@H](CCCCN)C(=O)OC(C)(C)C | 0%
Cn1c(=O)c2c(nc(Br)n2CCSc2nc3ccccc3o2)n(C)c1=O | 4.26%
CCn1cc(C(=O)NCCc2ccccc2)c(=O)c2cc(S(=O)(=O)N3CCCCCC3)ccc21 | -2.07%
O=C(COC(=O)c1cc(=O)[nH]c2ccccc12)NCc1cccc(Cl)c1 | 3.7%
COc1ccc2ncc3c(-c4ccc(C)c(C)c4)nn(CC(=O)NC4CCCC4)c3c2c1 | -3.77%
CCc1cccc(-n2nnc(-c3nsc(NC(=O)c4ccc(C)cc4)n3)c2C)c1 | -11.9%
COc1ccc(NC(=O)CSc2nc3ncccc3[nH]2)c(OC)c1 | -5.62%
Cc1ccc(NC(=O)CSc2nc3c([nH]c4ccccc43)c(=O)n2-c2ccccc2)cc1Cl | -9.55%
Cc1cccc(C(CC(=O)NCC2(c3ccccc3)CCCC2)c2ccccc2)c1O (stereo not given) | -11.1%
COc1cccc(C2=CC(=O)C[C@H](c3ccc(OC)c(OC)c3)C2)c1 | -0.655%
CCN(CC)S(=O)(=O)c1ccc2c(c1)N(CC(=O)NCC(C)c1ccccc1)C(=O)CO2 (stereo not given) | -18.9%
O=CN1CCN(C(=O)c2ccc(Br)o2)CC1 | -4.54%
Cc1ccc2[nH]c3c(=O)n(CC(=O)NC(C)C)ncc3c2c1 | 2.56%
Cc1ccc(S(=O)(=O)C(C#N)c2nc3ccccc3nc2N2CCCC2)cc1C (stereo not given) | 44.8% (active)
Cc1ccccc1-n1c(SCC(=O)Nc2cccc3ccccc23)nc(O)cc1=O | 0.0019%
Cc1cc(Cl)ccc1NC(=S)N1CCC(C(N)=O)(N2CCCCC2)CC1 | 5%
COc1cc2ccccc2cc1C(=O)Nc1ccc(NC(=O)c2cccs2)cc1 | 30% (active)
Cc1cnc(CN(C)C(=O)CC2C(=O)NCCN2Cc2cccc(F)c2F)[nH]1 (stereo not given) | 4.65%
COc1ccc(C2(C#N)CCC(C(=O)O)CC2)cc1OC1CCCC1 (stereo not given) | -0.732%
CN[C@@H]1[C@@H](O)[C@@H](O[C@@H]2[C@H](O)[C@H](O[C@H]3OC(CN)=CC[C@H]3N)[C@@H](N)C[C@H]2N)OCC1(C)O (stereo not given in full) | -3.05%
NC(=O)c1ncn([C@@H]2O[C@H](CNCc3cnc(N4CCOCC4)s3)[C@@H](O)[C@H]2O)n1 | 0%
Cc1nn(-c2ccc(N3CCCCC3)nn2)c(C)c1CCC(=O)NCc1ccccc1F | 13.4%
COc1ccc2sc(-c3ccc(N(C)C)cc3)c(C#CCO)c2c1 | 38.4% (active)

Reference: PubChem BioAssay AID652048 (National Center for Advancing Translational Sciences (NCATS), 2013)
